# Compound activity (PubChem BioAssay)
# In the library only some 7.3% were active in any assay of this set; here they are far more common.
# FLuc counter: inhibits or activates purified firefly luciferase, miR-21 counter-screen. purified FLuc, Km substrates, luminescence inhibition. Potency, µM (highest dose often 57.5 µM), without a hit: top-dose activity change, negative = inhibition, hits mostly inhibitors. actives 6.9% (n = 360,000);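 also: plate controls were vehicle for no effect and reference inhibitor for full effect; nearly all actives have a fitted effect of over 55% in size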
# Target sequence (P08659 whole entry, looked up): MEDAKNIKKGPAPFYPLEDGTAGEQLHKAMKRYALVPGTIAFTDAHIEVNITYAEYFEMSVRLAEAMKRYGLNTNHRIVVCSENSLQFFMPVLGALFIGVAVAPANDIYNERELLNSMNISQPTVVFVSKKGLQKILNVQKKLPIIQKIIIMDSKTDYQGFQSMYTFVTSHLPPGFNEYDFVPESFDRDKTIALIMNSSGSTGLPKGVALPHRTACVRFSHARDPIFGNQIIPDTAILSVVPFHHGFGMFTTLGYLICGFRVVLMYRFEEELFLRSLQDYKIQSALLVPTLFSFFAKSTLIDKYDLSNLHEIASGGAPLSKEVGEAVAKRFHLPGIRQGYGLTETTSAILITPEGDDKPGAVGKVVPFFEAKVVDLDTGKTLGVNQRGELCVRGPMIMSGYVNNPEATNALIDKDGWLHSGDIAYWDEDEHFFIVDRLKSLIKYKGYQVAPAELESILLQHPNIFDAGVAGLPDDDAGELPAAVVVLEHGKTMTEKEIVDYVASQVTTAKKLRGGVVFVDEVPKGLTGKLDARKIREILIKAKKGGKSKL
#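 Purified P. pyralis luciferase (10nM final) with 10uM D-luciferin and 10uM ATP (Km levels) in 50mM Tris acetate pH 7.5, 10mM Mg acetate, 0.01% Tween-20, 0.05% BSA; qHTS 6-point titration, ~60 µM downward; luminescence read.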
# Rab9 prom act: activators of Rab9 promoter; Huh7 Rab9 promoter-luciferase reporter, luminescence, 24 h; Potency, µM (series often up to 9.22 µM), for inactives: at the top dose activation, negative = inhibition, actives largely listed as activators; actives 2.8% (n = 320,000); AID 485297; also: % of control where 0% means no effect; nearly all actives have a fitted effect of over 60% in size
#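 Luminescence read-out: Huh7 cells stably expressing Rab9-luciferase, treated 24 h with compound at 37 °C, then lysed with luciferase reagent for 10 min at ambient before reading.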
# ELG1 genotoxic: inducers of genotoxicity in HEK293T ELG1-luciferase cells; HEK293T ELG1-luciferase reporter, luminescence, 16 h; AID 504466; Potency, µM (highest dose often 46 µM), for inactives: top-dose activity change, positive = activation, usual class: activators; actives 1.3% (n = 330,000); also: % of control where 0% means no effect; nearly all actives have a fitted effect of over 60% in size
#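 ELG1-luciferase HEK293T cells, 2,000/well; compound pinned in; 16 hr, 37 °C, 5% CO2; ONE-Glo, 30 min RT; luminescence on CCD imager.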
# NPC1 promoter act: activates the NPC1 promoter | Huh7 NPC1 promoter luciferase reporter, 24 h | Potency, µM (titrated, usually from 9.22 µM), for inactives: at the top dose activation, most hits filed as activators | actives 2.4% (n = 320,000); also: % of control where 0% means no effect; nearly all actives have a fitted effect of over 60% in size
#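 Luminescence read-out of NPC1 promoter-driven luciferase in stably transfected Huh7 cells; compounds delivered in DMSO and left 24 h at 37C, 5% CO2, qHTS titration format.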
# Luc counter: Kinase-Glo luciferase inhibition (counter-screen) | Potency, µM (top dose mostly 38.3 µM), without a hit: top-dose activity change, negative = inhibition, usual class: inhibitors | Q27757 | actives 0.28% (n = 200,000) | Kinase-Glo luciferase, ATP luminescence, 8 min; also: % is scaled to controls: 0 for no effect and ±100 for the full control effect; nearly all actives have a fitted effect of over 60% in size
#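 Kinase-Glo luciferase light output from ATP and luciferin was measured with 10 uM ATP, within the enzyme's linear range. Buffer: 50 mM imidazole pH 7.2, 50 mM KCl, 7 mM MgCl2, 0.01% Tween 20, 0.05% BSA; luminescence read after 8 min at ambient temperature.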
# SMN2 splice up: SMN2 splice variant enhancement; HEK293 SMN2-luciferase splicing reporter, luminescence, 30-36 h; Potency, µM (doses to about 46.1 µM), without a hit: top-dose activity change, positive = activation, usual class: activators; actives 2.8% (n = 210,000); AID 1458; also: % of control where 0% means no effect; nearly all actives have a fitted effect of over 55% in size
#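 HEK293 cells carry an SMN2 minigene-luciferase reporter in which exon 7 inclusion puts luciferase in frame. Cells were seeded at 2000 cells/well, attached for 10-12 hours, then exposed to compounds for 30-36 hours at 37C before ONE-Glo luminescence.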
# * = called active by the depositor; ? = inconclusive; · = no result given; [ ] = dose if it differs, or a comment. Calls follow the shape of the dose curve; as a rule, active = well fitted curve in the direction sought with a large enough effect; inconclusive = small, poorly fitted or top-dose-only effect, or another doubt; inactive = no such curve, though single readings can be large; an effect the other way counts as inactive or inconclusive. Potency is read from the fitted curve at half-maximal effect.
SMILES,FLuc counter,Rab9 prom act,ELG1 genotoxic,NPC1 promoter act,Luc counter,SMN2 splice up
Cc1c2cnn(CC(=O)NCc3ccc(F)cc3)c(=O)c2c(C)n1Cc1cccc(Cl)c1,-2%,·,·,·,·,-2%
Cc1ccc(CNc2ccc3c(c2)OCO3)cc1,24µM*,·,·,·,-18%,-39%
O=[N+]([O-])c1ccc(CSc2nnc(SCc3ccccc3)s2)cc1,1%,2%,1%,-2%,0%,-6%
CC1CCCN(c2nc3c(-c4ccc(Cl)cc4)nnn3c3ccccc23)C1 (centres undefined),2%,·,·,·,·,9%
CCOc1ccc(C(=O)N2CCC(c3nc4ccccc4o3)CC2)cc1,-10%,·,·,·,·,·
CCC(C)(C)c1nnc(NC(=O)c2cccc([N+](=O)[O-])c2)s1,19µM*,22%,14%,20%,3%,?
CCCCc1nc2c(c3c1C[C@H](C)OC3)CN(C(=O)Nc1ccc(OC)cc1)CC2,·,·,·,·,-1%[7.66 µM],-1%[9.22 µM]
CCOc1ccc(NC(=O)Cn2nc(C(N)=O)c3ccccc3c2=O)cc1S(=O)(=O)N1CCCC1,-4%,1%,-1%,1%,·,·
Cn1cnc2c(N/N=C/c3cccs3)ncnc21,8.5µM*,1.8µM*,?,3.5µM*,·,·
CCc1cccc(C)c1NC(=O)CCCn1nc(C)c2sc3ccccc3c2c1=O,-11%,·,·,·,·,·
Cc1ccc(C2NC(=O)c3ccccc3N2)s1 (centres undefined),?,11%,18µM*,-3%,-3%,10µM*
S=C1NC=NC2N=CNC12 (centres undefined),·,·,·,·,·,-38%
COc1ccc(C(=O)N2c3ccccc3C(C)(c3ccc(Cl)cc3)CC2(C)C)cc1 (centres undefined),2%,·,·,·,·,-50%
O=C1C=C(c2ccccc2)OC(=O)C1C(=O)c1ccccc1 (centres undefined),24µM*,4%,2%,2%,-2%,-8%
CC(=O)c1c(C)[nH]c(C(=O)Nc2ccc(Cl)cc2)c1C,9.5µM*,1.8µM*,0%,3.2µM*,·,·
CCc1ncc(/C=C2\C(=O)Nc3ccccc32)[nH]1,13µM*,?,6%,?,·,·
Cc1ccc(C(=O)CN2C(=O)NC3(CCCCCC3)C2=O)c(C)c1,?,?,16µM*,4µM*,·,·
Cc1ccccc1-c1noc(-c2cccs2)n1,7.6µM*,2.8µM*,?,?,-10%,?
CCOC(=O)C1CCCN(C(=O)/C=C/c2ccc(Cl)cc2)C1 (centres undefined),-20%,3%,-1%,0%,3%,-6%
O=C(Cc1csc(NC(=O)Nc2ccc(Cl)cc2)n1)NCc1ccccn1,1.1µM*,?,1%,?,·,·
CCN(CC)c1ccc(/C=N/N(c2ccccc2)c2ccccc2)c(O)c1,-11%,2%,0%,-1%,0%,-10%
COC(=O)c1c(NC(=O)c2ccc(OC)cc2OC)sc2c1CCCCC2,6µM*,·,·,·,·,9%
COc1ccc(N(CC(=O)NCc2ccccc2Cl)S(=O)(=O)c2c(C)nn(C)c2C)cc1,-9%,·,·,·,·,1%
Cc1ccc(-c2nc(-c3ccccc3)no2)cc1,0.21µM*,1.3µM*,0.65µM*,1µM*,-29%,8%
CC(=O)c1c(C)[nH]c(C(=O)OCC(=O)Nc2ccc(Cl)c(S(=O)(=O)N(C)C)c2)c1C,-2%,-24%,-9%,-4%,·,·
SMILES,FLuc counter,Rab9 prom act,ELG1 genotoxic,NPC1 promoter act,Luc counter,SMN2 splice up
CCOc1ccc(OCC)c(NS(=O)(=O)c2c(C(=O)N3CCCCCC3)c(C)n(C)c2C)c1,-5%,·,·,·,·,·
Cc1ccc(NC(=S)NC(=O)Cc2ccccc2)c(O)c1,15µM*,3%,6%,22%,·,·
CCOC(=O)c1ccc(NC2=CC(c3ccc(O)c(OCC)c3)N(c3ccc(C(=O)OCC)cc3)C2=O)cc1 (centres undefined),4%,·,·,·,·,1%
COc1ccccc1-c1cc(C(=O)Nc2ccc(F)cc2F)no1,2%,?,10%,?,-5%,-1%
Cc1cc(C(=O)CSc2nnc(N)s2)c(C)n1Cc1ccco1,3µM*,0.45µM*,1.8µM*,0.45µM*,-1%,?
COc1ccc(N(C(=O)c2ccc(Cl)cc2)S(=O)(=O)c2ccc(C)cc2)cc1,-2%,·,·,·,·,-4%
